# Results taken from PubChem BioAssay (EPA / NIEHS).
# Records with an inconclusive call do not appear. Calls of active or inactive are those of the source. Rule for the calls: active = hit-call score of the fitted dose curve at least 0.9, where 1 is the maximum; inconclusive = response in the unintended direction; inactive = score below 0.9.
# Read-out: ABC Transporter (ABCB1), ABCB1 (gene 5243)
# Test: CLD_ABCB1_48hr: CellzDirect (CLD) Gene Expression Assay for ABC Transporter (ABCB1) at 48 hours (AID 2283695);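 for AC50: potency for induction meaning increase of mRNA over DMSO vehicle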
# Method: CLD_48hr is a cell-based, multiplexed-readout assay that uses hepatocyte, a human liver primary cell, with measurements taken at 48 hours after chemical dosing in a 96-well plate.CLD_ABCB1_48hr is one of 16 assay component(s) measured or calculated from the CLD_48hr assay. It is designed to make measurements of mRNA induction, a form of inducible reporter, as detected with chemiluminescence signals by Quantitative Nuclease Protection Assay (qNPA) technology.Data from the assay component CLD_ABCB1_48hr was analyzed at the endpoint, CLD_ABCB1_48hr, in the positive analysis fitting direction relative to DMSO as the negative control and baseline of activity. Using a type of inducible reporter, gain-of-signal activity can be used to understand changes in the reporter gene as they relate to the gene ABCB1. Furthermore, this assay endpoint can be referred to as a primary readout. To generalize the intended target to other relatable targets, this assay endpoint is annotated to the transporter intended target family, where subfamily is ABC transporter.
# Human hepatocyte cultures were treated daily for two consecutive days with fresh dosing solutions containing appropriate concentrations of the 320 ToxCast chemicals (chemical identities were blinded to CellzDirect and other ToxCast collaborators), vehicle control (0.2% DMSO), and positive control inducers as summarized in Table 1. Due to the large number of treatment groups and chemicals examined, the ToxCast chemicals were divided into two groups (spanning two independent cultures of hepatocytes from separate donor preparations (Hu778: ToxCast plates 1 and 2; Hu776: ToxCast plates 3 and 4). Each preparation of human hepatocyte cultures was treated with respective vehicle control, medium only control, set of six positive controls/reference chemicals for the five hepatic receptor pathways, and a subset of eight of the ToxCast chemicals (indoxacarb, pyrithiobac-sodium, norflurazon, cyhalofop-butyl, methomyl, thiram, acetochlor, and propiconazole). These replicate data, coupled with internal replicates designed within the blinded ToxCast chemical library, provided additional data to evaluate interindividual differences between hepatocyte preparations and their potential impact on chemical profiles.Cell morphology and integrity were evaluated using phase-contrast microscopy as an indicator of hepatocyte cell health (Tyson & Green, 1987). Cultures for each treatment group (i.e., media, vehicle [0.2% DMSO], positive control inducers [multiple concentrations], and the ToxCast chemicals [multiple concentrations]) were observed and cell morphology was assessed relative to vehicle control cultures at each harvest time point (0, 6, 24, or 48 h). […] Images were evaluated at the conclusion of the study to assess changes in cell integrity and account for the effects of chemical exposure on uncharacteristic changes in concentration-dependent gene expression profiles. The results from these determinations of apparent cytotoxicity were annotated (yes/no) alongside the corresponding qNPA data for reference.At the conclusion of each treatment period, hepatocyte cultures (96-well) were washed with 1 volume of HBSS, lysed by addition of 25 ul ArrayPlate lysis buffer (HTG, Tucson, AZ), and 70 ul/well of Denaturation Oil, denatured by incubation at 95C for 10 min, and frozen at approximately -70C until analysis by nuclease protection assay (qNPA) (Roberts et al., 2007). For qNPA analysis, cell lysates were thawed at 50C for approximately 30 min, qNPA probes were added, and samples were incubated at 95C for 10 min to begin the detection process by denaturing the target RNA, dissociating the duplexes and secondary structure hybridization. At the conclusion of the hybridization period, S1 nuclease reagent was added to each sample to digest all nonprotected nucleotides at 50C for 60-90 min. […]
SMILES,outcome,AC50
CC(=NC#N)N(C)Cc1ccc(Cl)nc1,inactive,–
C#CC(C)(C)NC(=O)c1cc(Cl)cc(Cl)c1,inactive,–
CCCOc1nn(C(=O)NS(=O)(=O)c2ccccc2C(=O)OC)c(=O)n1C,inactive,–
C[N+]1(C)CCCCC1,inactive,–
CCOP(=S)(OCC)Oc1ccc2c(C)c(Cl)c(=O)oc2c1,inactive,–
CCc1cccc(CC)c1N(COC)C(=O)CCl,inactive,–
CCNc1nc(Cl)nc(NC(C)(C)C#N)n1,inactive,–
C=C(C)[C@H]1Cc2c(ccc3c2O[C@@H]2COc4cc(OC)c(OC)cc4[C@@H]2C3=O)O1,inactive,–
CNC(=O)Oc1cccc2c1OC(C)(C)O2,inactive,–
CC(C)[C@H](C(=O)O[C@H](C#N)c1cccc(Oc2ccccc2)c1)c1ccc(Cl)cc1,inactive,–
CCCCOC(=O)[C@@H](C)Oc1ccc(Oc2ccc(C#N)cc2F)cc1,inactive,–
CC(C)N(C(=O)SCC(Cl)=C(Cl)Cl)C(C)C,inactive,–
CCC(=NOC/C=C/Cl)C1=C(O)CC(C2CCOCC2)CC1=O (stereo not given),inactive,–
COP(=O)(OC)OC(Br)C(Cl)(Cl)Br (stereo not given),inactive,–
CCOP(=S)(OCC)OC(Cl)C(Cl)(Cl)Cl (stereo not given),inactive,–
CON=C(C(=O)OC)c1ccccc1CON=C(C)c1cccc(C(F)(F)F)c1,inactive,–
CCC(CC)Nc1c([N+](=O)[O-])cc(C)c(C)c1[N+](=O)[O-],inactive,–
CCCOCC(=Nc1ccc(Cl)cc1C(F)(F)F)n1ccnc1,inactive,–
COc1cc(OC)nc(Sc2cccc(Cl)c2C(=O)O)n1,inactive,–
CCOP(=S)(OCC)SCCSCC,inactive,–

SMILES,outcome,AC50
CSC1=N[C@@](C)(c2ccccc2)C(=O)N1Nc1ccccc1,inactive,–
S=C1NCCN1,inactive,–
Nc1nc(N)nc(NC2CC2)n1,inactive,–
Nc1c(Cl)cc([N+](=O)[O-])cc1Cl,inactive,–
CCc1cnc(C2=NC(C)(C(C)C)C(=O)N2)c(C(=O)O)c1 (stereo not given),inactive,–
CNc1cnn(-c2cccc(C(F)(F)F)c2)c(=O)c1Cl,inactive,–
COP(=O)(NC(C)=O)SC (stereo not given),inactive,–
N#CSCSC#N,inactive,–
Cc1nn(-c2cc(NS(C)(=O)=O)c(Cl)cc2Cl)c(=O)n1C(F)F,inactive,–
COP(=O)(OC)C(O)C(Cl)(Cl)Cl (stereo not given),inactive,–
C#CCC1=C(C)C(OC(=O)C2C(C=C(C)C)C2(C)C)CC1=O (stereo not given),inactive,–
C[Si](Cn1cncn1)(c1ccc(F)cc1)c1ccc(F)cc1,–,4.36 µM (active)
CCCCN(CC)c1c([N+](=O)[O-])cc(C(F)(F)F)cc1[N+](=O)[O-],inactive,–
CC1=NNC(=O)N(/N=C/c2cccnc2)C1,inactive,–
O=C(O)c1cc(Oc2ccc(C(F)(F)F)cc2Cl)ccc1[N+](=O)[O-],inactive,–
CC1(C(=O)Nc2ccc(O)c(Cl)c2Cl)CCCCC1,inactive,–
CCCCSP(=O)(SCCCC)SCCCC,inactive,–
CCOP(=S)(Oc1cnc(C(C)(C)C)nc1)OC(C)C (stereo not given),–,4.38 µM (active)
CCc1cccc(C)c1N(C(=O)CCl)C(C)COC (stereo not given),inactive,–
CC(COc1ccc(Oc2ccccc2)cc1)Oc1ccccn1 (stereo not given),inactive,–
